# Data published in publication PMC5540273 (PLoS ONE, 2017).
# Experiments:
# Details in all cases: concentration: 1 μM, replicates: in singlicate; n = 1
# TNIK = system: TNIK
# TNK1 = system: TNK1
# TNK2 = system: TNK2
# TNNI3K = system: TNNI3K
# TRKA = system: T1, TRKA
# T1 construct: gene NTRK1
# TRKB = system: TRKB
# TRKC = system: T2, TRKC
# T2 construct: gene NTRK3
# TRPM6 = system: TRPM6
# TSSK1B = system: TSSK1B
# TSSK3 = system: TSSK3
# TTK = system: TTK
# TXK = system: TXK
# [1] = system: TYK2(JH1domain-catalytic)
# [2] = system: TYK2(JH2domain-pseudokinase)
# TYRO3 = system: TYRO3
# ULK1 = system: ULK1
# ULK2 = system: ULK2
# ULK3 = system: ULK3
# VEGFR2 = system: T3, VEGFR2
# T3 construct: gene KDR
# VPS34 = system: T4, VPS34
# T4 construct: gene PIK3C3
# 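Also: KINOMEscan kinase panel screen.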
Structure (SMILES),%Inh (TNIK) [%],%Inh (TNK1) [%],%Inh (TNK2) [%],%Inh (TNNI3K) [%],%Inh (TRKA) [%],%Inh (TRKB) [%],%Inh (TRKC) [%],%Inh (TRPM6) [%],%Inh (TSSK1B) [%],%Inh (TSSK3) [%],%Inh (TTK) [%],%Inh (TXK) [%],%Inh [1] [%],%Inh [2] [%],%Inh (TYRO3) [%],%Inh (ULK1) [%],%Inh (ULK2) [%],%Inh (ULK3) [%],%Inh (VEGFR2) [%],%Inh (VPS34) [%]
Cc1cccc(-c2nc(C)cc(Nc3ccncc3)n2)n1 [GSK257997],0,0,28,0,39,0,0,24,3,17,0,0,0,15,21,0,0,6,0,11
Nc1ncnc2[nH]c(-c3ccccc3)nc12 [AH5015],1,0,24,11,0,45,26,4,9,7,0,34,38,99.3,0,33,5,20,0,0
COc1cc2ncnc(Nc3ccc4nc(-c5ccccc5)[nH]c4c3)c2cc1OC.Cl [GW282450],0,0,9,14,48,0,0,38,0,21,30,0,9,10,0,1,0,2,27,7
COc1ccc2nc(-c3cccc(C)n3)nc(Nc3ccncc3)c2c1 [GSK204919],9,0,15,16,0,0,0,0,0,14,0,9,10,82,4,4,0,2,0,0
O=C(Nc1n[nH]c2nc(-c3nccs3)c(Br)cc12)C1CCCC1 [SB-742609],1,2,4,6,0,59,24,0,8,0,13,27,18,31,0,5,0,18,0,0
COc1ccccc1-c1ccc2c(NC(=O)C3CC3)n[nH]c2n1 [SB-711239],0,4,8,14,24,0,20,0,0,21,21,0,0,18,0,63,0,100,0,15
CC(C)(C)c1ccc(C(=O)Nc2cn3cc(-c4cccnc4)ccc3n2)cc1,25,0,17,0,10,11,1,0,0,0,9,18,0,19,11,0,14,33,0,12
Cc1cccc(-c2nc(Nc3ccc4[nH]ncc4c3)c3ccccc3n2)n1 [GW857175],4,0,10,0,52,12,17,19,72,51,3,0,11,36,0,12,8,18,23,0
CC1=C(C(=O)Nc2cc3cn[nH]c3cc2F)C(c2ccc(C(F)(F)F)cc2)CC(=O)N1 (centres unmarked) [GSK429286],0,0,15,3,0,0,0,0,13,14,25,21,14,3,12,0,0,34,0,0
Cl.O=C(Nc1cccc(-c2nn3ncccc3c2-c2ccnc(Nc3cccnc3)n2)c1)c1c(F)cccc1F [GSK312879],1,49,13,0,0,30,7,28,27,9,0,1,12,19,0,34,0,5,0,0
